# The source made the active and inactive calls. Unless noted, the rule behind the calls is not given here.
# Assays:
# [1] = compound effects on lung adenocarcinoma cell viability – A549, calcein-AM fluorescence, 48 h, basal, profiling panel (AID 1162); settings: higher = more signal; note: test concentration not given here
# [2] = compound effects on differentiated 3T3-L1 adipocyte viability – cell-based, 3T3-L1 adipocytes, calcein-AM fluorescence, 48 h, basal, profiling panel (AID 1163); settings: 3T3-L1 adipocytes viability, higher = more signal; note: test concentration not given here
# [3] = compound effects on hepatocellular carcinoma cell viability – HepG2, calcein-AM fluorescence, 48 h, basal, profiling panel (AID 1164); settings: higher = more signal; note: test concentration not given here
# [4] = compound effects on multiple myeloma cell viability – MM1S, calcein-AM fluorescence, 48 h, basal, profiling panel (AID 1165); settings: higher = more signal;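 note: viability of MM1S multiple myeloma cells under basal unstimulated conditions; test concentration not given here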
# [5] = calcein-AM signal in unstimulated myeloma cells – cell-based, calcein-AM fluorescence, 48 h, PK04 Diversity Set, profiling panel (AID 1166); settings: RPMI8226 myeloma viability, higher = more signal;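 note: cells grown under basal conditions without added stimulus; test concentration not given here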
# [6] = JC-1 mitochondrial signal, unstimulated HepG2 cells – cell-based, JC-1 fluorescence, 24 h, 100 nL compound, profiling panel (AID 1167); settings: HepG2 mitochondrial potential, higher = more signal; note: test concentration not given here
# [7] = JC-1 mitochondrial signal, unstimulated adipocytes – cell-based, JC-1 fluorescence, 3T3-L1 adipocytes, 24 h, 100 nL compound, profiling panel (AID 1168); settings: JC-1 mitochondrial fluorescence, higher = more signal, called active from +8 up or from −8 down; note: test concentration not given here
# [8] = JC-1 mitochondrial signal, unstimulated myeloma cells – cell-based, JC-1 fluorescence, RPMI8226, 24 h, 100 nL compound, profiling panel (AID 1169); settings: JC-1 mitochondrial potential fluorescence, higher = more signal; note: test concentration not given here
# [9] = JC-1 mitochondrial signal, unstimulated MM1S myeloma – cell-based, JC-1 fluorescence, 24 h, 100 nL compound, profiling panel (AID 1170); settings: MM1S mitochondrial potential, higher = more signal; note: test concentration not given here
# [10] = resazurin metabolic signal in A549 cells – cell-based, resazurin fluorescence, 24 h, PK04 Diversity Set, profiling panel (AID 1171); settings: A549 viability, higher = more signal, called active from +8 up or from −8 down; note: test concentration not given here
# [11] = resazurin metabolic signal in HepG2 cells – cell-based, resazurin fluorescence, 24 h, PK04 Diversity Set, profiling panel (AID 1172); settings: HepG2 viability, higher = more signal; note: test concentration not given here
# [12] = budding yeast growth changes without added modifier – OD600, strain BY4716, 24 h, basal condition, primary screen (AID 1173); settings: S. cerevisiae BY4716 growth, OD600, 24 h; higher = more signal, called active from +8 up or from −8 down
# [13] = viability profiling in MM1S myeloma cells – cell-based, resazurin fluorescence, basal, 24 h, PK04 Diversity Set, profiling panel (AID 1174); settings: higher = more signal, called active from +8 up or from −8 down; note: test concentration not given here
# [14] = target: Dihydroorotate dehydrogenase (quinone), mitochondrial (Plasmodium falciparum (isolate 3D7)) (UniProt Q08210); test: inhibition of P. falciparum DHODH – biochemical, C-terminal His tag, absorbance 600 nm, primary screen (AID 1175); settings: PfDHODH enzyme, DCIP absorbance 600 nm; higher = more signal, called active from +8 up or from −8 down;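 note: recombinant parasite enzyme with a five histidine tag at its C terminus; test concentration not given here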
# Sequence of Dihydroorotate dehydrogenase (quinone), mitochondrial (Plasmodium falciparum (isolate 3D7)) (Q08210 whole entry, looked up): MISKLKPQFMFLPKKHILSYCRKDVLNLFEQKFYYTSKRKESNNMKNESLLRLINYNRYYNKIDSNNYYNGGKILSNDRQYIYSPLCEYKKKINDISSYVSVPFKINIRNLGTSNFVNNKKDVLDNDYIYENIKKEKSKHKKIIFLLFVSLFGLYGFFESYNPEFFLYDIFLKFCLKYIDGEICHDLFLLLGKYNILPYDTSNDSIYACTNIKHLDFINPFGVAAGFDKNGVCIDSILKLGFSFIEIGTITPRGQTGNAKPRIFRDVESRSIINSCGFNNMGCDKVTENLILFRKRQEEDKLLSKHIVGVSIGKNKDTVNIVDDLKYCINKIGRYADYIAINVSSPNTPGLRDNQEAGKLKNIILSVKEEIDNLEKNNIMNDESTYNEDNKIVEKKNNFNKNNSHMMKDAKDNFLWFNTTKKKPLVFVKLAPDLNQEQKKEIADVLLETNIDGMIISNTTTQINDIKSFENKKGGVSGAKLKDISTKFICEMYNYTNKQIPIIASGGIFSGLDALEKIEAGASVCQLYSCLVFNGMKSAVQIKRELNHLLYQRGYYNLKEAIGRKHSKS
# [15] = inhibition of PAO1 biofilm formation – strain PAO1, LB-PBS medium, absorbance 600 nm, primary screen (AID 1176); note: test concentration not given here; settings: P. aeruginosa PAO1 growth/biofilm, A600, 12 h; higher = more signal
# [16] = growth modulation of vineyard yeast isolate – strain RM11-1a, OD600, basal, 24 h, primary screen (AID 1177);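 note: cultures grown under basal conditions with no added stressor; test concentration not given here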; settings: S. cerevisiae RM11-1a growth, OD600, 24 h; higher = more signal, called active from +8 up or from −8 down
# [17] = growth of efflux-deficient E. coli DRC39 – strain DRC39, OD650, 24 h, E. coli filamentation inducers, primary screen (AID 1178);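 note: growth measured as culture turbidity by optical density at 650 nm; test concentration not given here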; settings: E. coli DRC39 acrAB, higher = more signal, called active from +8 up or from −8 down
# [18] = growth of efflux-deficient E. coli DRC39 – strain DRC39, OD650, 48 h, E. coli filamentation inducers, primary screen (AID 1179);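 note: screen aims at cell division blockers that make cells filament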; settings: E. coli DRC39 delta-acrAB growth, higher = more signal, called active from +8 up or from −8 down
# [19] = viability profiling in RPMI8226 myeloma cells – cell-based, resazurin fluorescence, basal, 24 h, PK04 Diversity Set, profiling panel (AID 1180); settings: higher = more signal;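 note: RPMI8826 multiple myeloma cell line at 5000 cells per well; test concentration not given here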
# [20] = target: E3 ubiquitin-protein ligase XIAP (Homo sapiens) (UniProt P98170); test: small molecules binding XIAP protein – biophysical, small-molecule microarray, fluorescence 635 nm, primary screen (AID 1181); settings: higher = more signal;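 note: score merges 667 nm emission and signal to noise over triplicate slides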
# Sequence of E3 ubiquitin-protein ligase XIAP (Homo sapiens) (P98170 whole entry, looked up): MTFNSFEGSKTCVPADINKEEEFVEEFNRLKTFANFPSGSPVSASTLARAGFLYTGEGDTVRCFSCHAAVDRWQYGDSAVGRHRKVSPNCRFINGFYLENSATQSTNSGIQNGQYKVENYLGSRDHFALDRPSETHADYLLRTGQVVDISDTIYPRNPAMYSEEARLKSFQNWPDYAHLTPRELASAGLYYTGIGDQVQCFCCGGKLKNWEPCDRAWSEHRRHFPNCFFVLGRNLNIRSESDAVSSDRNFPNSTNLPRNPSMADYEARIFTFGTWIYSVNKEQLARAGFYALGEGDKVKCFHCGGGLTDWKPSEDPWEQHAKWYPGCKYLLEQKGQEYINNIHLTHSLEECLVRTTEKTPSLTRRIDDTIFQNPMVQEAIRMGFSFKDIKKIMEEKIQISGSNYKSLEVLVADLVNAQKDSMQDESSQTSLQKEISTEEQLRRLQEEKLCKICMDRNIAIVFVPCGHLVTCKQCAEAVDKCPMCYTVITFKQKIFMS
SMILES,z-score [1],z-score [2],z-score [3],z-score [4],z-score [5],z-score [6],z-score [7],z-score [8],z-score [9],z-score [10],z-score [11],z-score [12],z-score [13],composite z-score [14],z-score [15],z-score [16],z-score [17],z-score [18],z-score [19],composite z-score [20]
CCCCCCc1nc(-c2ccc(OC)nc2)cc2c1[Si](C(C)C)(C(C)C)OC2,-0.848,0.608,0.238,-2.15,-3.11,-1.91,-0.191 (inactive),-0.791,-0.368,0.552 (inactive),0.0579,0.721 (inactive),0.426 (inactive),-3.12 (inactive),-0.0391 (inactive),-0.483 (inactive),0.37 (inactive),0.212 (inactive),0.343,-0.0525
COc1ccc(NC(=O)O[C@H]2[C@H](OC(=O)Nc3ccc4c(c3)OCO4)[C@H](OC(=O)Nc3ccc4c(c3)OCO4)[C@@H](OC)O[C@@H]2CO)cc1,-0.798,0.568,-0.54,-0.714,-0.983,-0.0127,-0.213 (inactive),-0.685,-1.19,-0.339 (inactive),-0.637,1.41 (inactive),-0.366 (inactive),0.229 (inactive),0.826 (inactive),1.88 (inactive),0.677 (inactive),0.18 (inactive),-0.686,0.52
CCOC(=O)C1=CC[C@@H](c2ccccc2)N(S(=O)(=O)c2ccc(C)cc2)[C@H]1C#N,-0.97,-0.84,-0.139,-3.21,-2.32,-0.858,-1.04 (inactive),-0.441,-2.33,0.172 (inactive),0.145,-0.134 (inactive),-1.08 (inactive),-3.15 (inactive),0.518 (inactive),0.0553 (inactive),-1.01 (inactive),0.27 (inactive),-0.99,0.129
CCOC(=O)C[C@H]1[C@H](OC(=O)c2ccc(-c3ccccc3)cc2)[C@@H](NC(=O)CC(C)C)c2cc(OCCCO)ccc2N1C(=O)Cc1ccc(OC)cc1,-0.39,0.22,-0.114,-1.7,-0.194,0.593,-1.43 (inactive),0.908,0.185,0.207 (inactive),-0.378,0.605 (inactive),-0.38 (inactive),0.423 (inactive),0.35 (inactive),-0.154 (inactive),-0.181 (inactive),-0.12 (inactive),-0.306,-0.274
COC(=O)C1=CC(CCCO)=CC(C2CC2)N(Cc2cccc(OC(F)(F)F)c2)C=C1C(=O)OC (stereo not given),-0.851,0.589,0.525,-0.525,-0.708,1.18,0.767 (inactive),-0.862,-0.159,0.644 (inactive),0.588,-1.76 (inactive),0.348 (inactive),-6.2 (inactive),0.034 (inactive),0.0808 (inactive),1.01 (inactive),1.1 (inactive),0.693,-0.22
[N-]=[N+]=NCc1ccccc1[C@H]1OC(c2ccc(OCCCO)cc2)=N[C@@]1(Cc1ccccc1)C(=O)N1CCOCC1,0.281,0.491,0.556,-1.45,-1.11,0.213,-1.67 (inactive),-0.887,0.35,1.56 (inactive),1.35,-2.25 (inactive),-0.0295 (inactive),0.222 (inactive),0.841 (inactive),0.176 (inactive),-0.0844 (inactive),-1 (inactive),0.349,0.0578
O=C1NC(=O)C2C1C=CC(C(O)c1cccc(O)c1)N2Nc1ccc(Cl)cc1Cl (stereo not given),-1.09,-0.648,-1.13,-3.03,-1.52,-2.54,-0.299 (inactive),-0.39,0.0224,-0.728 (inactive),-1.79,-13.3 (active),-1.31 (inactive),1.03 (inactive),0.695 (inactive),0.915 (inactive),-0.526 (inactive),-3.39 (inactive),-1.69,-0.039
C#CCN=C(N)N,-0.268,-0.677,0.527,0.67,0.381,-0.794,0.268 (inactive),-0.574,-0.922,0.0116 (inactive),-0.0276,-0.639 (inactive),0.111 (inactive),-0.377 (inactive),0.845 (inactive),-0.491 (inactive),-0.383 (inactive),-0.079 (inactive),0.0428,0.155
CCCCN1CC=CC23O[C@@H]4C=CCOC(=O)[C@@H]4[C@H]2C(=O)N(CCO)[C@@H]3C1=O (stereo not given in full),0.0738,-0.426,0.442,-1.05,0.342,-0.454,0.302 (inactive),0.837,-0.209,-0.437 (inactive),-0.394,1.31 (inactive),-0.202 (inactive),-0.161 (inactive),-0.208 (inactive),-0.322 (inactive),0.233 (inactive),0.109 (inactive),-0.236,-0.239
CC(C)CNC(=O)[C@@H]1c2ccccc2C(=O)N(CC23CC4CC(CC(C4)C2)C3)[C@H]1c1ccc(CO)cc1,0.226,0.918,0.537,0.107,-0.35,1.38,1.64 (inactive),-0.217,-0.0634,0.915 (inactive),0.82,-1.17 (inactive),1.93 (inactive),-0.42 (inactive),-0.397 (inactive),-0.0966 (inactive),0.256 (inactive),0.339 (inactive),0.281,-0.13
COCCOC(=O)N1C(=O)[C@@]2(c3cc(C#CCCO)ccc31)[C@H](C(=O)N1CCc3cc(OC)c(OC)cc3C1)[C@H]1C(=O)O[C@H](c3ccccc3)[C@H](c3ccccc3)N1[C@@H]2c1ccccc1OCCO,0.373,0.514,1.61,1.1,0.458,0.228,1.58 (inactive),-0.647,-1.23,0.456 (inactive),0.713,1.68 (inactive),0.208 (inactive),0.0306 (inactive),1.38 (inactive),2.69 (inactive),0.497 (inactive),0.74 (inactive),1.01,-0.0945
C=C(CC1([C@@H](NP(=O)(c2ccccc2)c2ccccc2)[C@H]2C[C@@H]2CCN(C(=O)OCC)S(=O)(=O)c2ccc(C)cc2)CC1)c1ccccc1,-2.02,1.2,-1.12,-0.798,-3.89,4.8,-1.47 (inactive),-0.699,-1.09,0.789 (inactive),0.716,1.97 (inactive),-1.59 (inactive),0.0407 (inactive),0.687 (inactive),1.52 (inactive),0.104 (inactive),-0.194 (inactive),-1.05,0.303
O=C1N(CCS(=O)(=O)c2ccccc2)c2ccccc2[C@@H]2OC(c3ccc(OCCCO)cc3)=N[C@]12CCS(=O)(=O)c1ccccc1,0.762,0.675,-0.136,-1.68,-0.104,-1.04,1.48 (inactive),-0.845,-0.774,0.967 (inactive),0.546,1.24 (inactive),-0.0861 (inactive),-0.038 (inactive),1.73 (inactive),1.8 (inactive),0.481 (inactive),-0.468 (inactive),-0.63,-0.265
C=CC(CO)NC(=O)OCC1c2ccccc2-c2ccccc21 (stereo not given),-0.454,0.351,-0.479,-1.07,0.0644,-0.692,0.386 (inactive),0.534,0.128,-0.62 (inactive),0.072,-1.46 (inactive),0.358 (inactive),-1.28 (inactive),0.0117 (inactive),-0.917 (inactive),-0.712 (inactive),-0.616 (inactive),0.388,-0.125
C=CCC(OC(C)=O)[C@@H]1[C@@H](N(Cc2ccc(-c3ccccc3)cc2)C(=O)c2cccc3ccccc23)c2cc(OCCCO)ccc2N1C(=O)c1ccc2ccccc2c1 (stereo not given in full),0.197,-0.114,0.833,-0.679,-0.202,1.91,-1.3 (inactive),-0.53,0.0357,-0.725 (inactive),-0.784,-0.185 (inactive),-0.967 (inactive),-0.318 (inactive),0.48 (inactive),-0.865 (inactive),0.144 (inactive),-0.455 (inactive),-1.3,-0.0017
C=C(CCCC)C(=O)CC[C@H](OC(C)=O)c1ccccc1OCCO,-0.655,1.66,-0.713,-3.29,-2.91,0.103,0.98 (inactive),-0.706,0.346,-1.24 (inactive),-1.32,-2.49 (inactive),-2.2 (inactive),-0.573 (inactive),-1.24 (inactive),0.0549 (inactive),-1.17 (inactive),-1.1 (inactive),-2.13,-0.0696
COCCn1c(C(=O)N2CCCC2)cc2c1C[C@H]1CN(C(=O)c3ccccc3)[C@@](Cc3ccccc3)(C(=O)OC)[C@@H]21,-1.94,-0.239,-0.768,0.0841,-1.37,0.678,-0.416 (inactive),-0.803,-0.688,-0.0413 (inactive),-0.171,0.859 (inactive),-0.738 (inactive),0.132 (inactive),0.535 (inactive),1.41 (inactive),-0.16 (inactive),-0.0447 (inactive),-0.923,0.369

# Source: PubChem BioAssay
